Assay results as given in PubChem BioAssay (NCI).
About 79,000 compounds went through this panel and 15% of them were active in at least one assay; those are over-represented in the sample as a whole. Calls of active or inactive are those of the source. Cut-off read from the data, not from the text of the source: active = growth inhibition above about 70%; inactive = the rest.

Key:
[1] = NCI Yeast Anticancer Drug Screen. Data for the rad52 strain (AID 147);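 note: 0% = growth of vehicle-treated control cultures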; details: S. cerevisiae rad52 mutant growth inhibition, active compounds read high
Method in brief: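 Measured: yeast growth inhibition. System: strain with a defined DNA damage repair alteration. Reference: vehicle-treated control cultures.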

[2] = NCI Yeast Anticancer Drug Screen. Data for the wt1 strain (AID 149);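 note: 0% = growth of vehicle-treated wt1 cultures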; details: S. cerevisiae wt1 strain (SPY 50644) growth inhibition, active compounds read high
Method in brief: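 Yeast wt1 strain exposed to compounds; growth inhibition measured relative to vehicle-treated controls.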

[3] = NCI Yeast Anticancer Drug Screen. Data for the mgt1 strain (AID 153); details: S. cerevisiae mgt1 mutant growth inhibition, active compounds read high
Method in brief: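 After exposure of the mgt1 yeast mutant to compound, growth was measured and reported as inhibition compared with vehicle controls.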

[4] = NCI Yeast Anticancer Drug Screen. Data for the rad50 strain (AID 155);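 note: 0% = growth of vehicle-only cultures of the same strain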; details: S. cerevisiae rad50 strain growth inhibition, active compounds read high
Method in brief: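 Yeast carrying a defined DNA repair defect were exposed to test compounds, and growth was compared with vehicle-treated controls to give percent inhibition.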

[5] = NCI Yeast Anticancer Drug Screen. Data for the mec2-1 strain (AID 157); details: S. cerevisiae mec2-1 strain, active compounds read high
Method in brief: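 Test agents were screened against the mec2-1 yeast strain, with defined DNA repair or cell cycle alteration. Growth was scored as inhibition against vehicle-only controls.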

[6] = NCI Yeast Anticancer Drug Screen. Data for the rad14 strain (AID 159);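 note: 0% = growth of vehicle-treated control cultures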; details: S. cerevisiae rad14 strain growth inhibition, active compounds read high
Method in brief: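 Yeast cells carrying a defined DNA-repair defect were exposed to compounds, and growth inhibition was calculated relative to vehicle-treated control cultures.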

[7] = NCI Yeast Anticancer Drug Screen. Data for the sgs1 mgt1 strain (AID 161);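 note: 0% = growth of cultures given vehicle only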; details: S. cerevisiae sgs1 mgt1 strain, active compounds read high
Method in brief: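 Inhibition of yeast growth, normalised to vehicle-treated controls, is reported for a strain bearing genetic alterations in DNA damage repair.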

[8] = NCI Yeast Anticancer Drug Screen. Data for the CLN2oe strain (AID 163);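 note: 0% = growth of vehicle-only control cultures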; details: S. cerevisiae CLN2oe strain, active compounds read high
Method in brief: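 Here, growth inhibition in a cell-cycle-altered yeast strain after compound exposure was quantified against vehicle control growth.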

[9] = NCI Yeast Anticancer Drug Screen. Data for the cln2 rad14 strain (AID 165);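 note: 0% = growth equal to vehicle treated cultures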; details: S. cerevisiae cln2 rad14 strain, active compounds read high
Method in brief: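 Growth of compound-exposed yeast (cln2 rad14 genotype) measured and expressed as inhibition relative to vehicle.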

[10] = NCI Yeast Anticancer Drug Screen. Data for the bub3 strain (AID 167); details: S. cerevisiae bub3 mutant strain, active compounds read high
Method in brief: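 Compounds were applied to a genetically altered yeast strain carrying a cell-cycle control defect. Growth inhibition was scored against vehicle-treated controls.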

[11] = NCI Yeast Anticancer Drug Screen. Data for the wt2 strain (AID 169);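 note: 0% = growth of vehicle-treated yeast cultures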; details: S. cerevisiae wt2 strain growth inhibition, active compounds read high
Method in brief: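 Genetically defined yeast strains from a DNA-repair/cell-cycle panel were used. Compound-exposed yeast growth was measured, and the inhibition was calculated relative to vehicle treatment.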

[12] = NCI Yeast Anticancer Drug Screen. Data for the mlh1 strain (AID 171);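 note: 0% = growth of vehicle-treated control cultures of the same strain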; details: S. cerevisiae mlh1 strain growth inhibition, active compounds read high
Method in brief: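 Here the genetically defined yeast mutant is grown with each compound, and the extent to which its growth falls below that of vehicle-exposed cells is reported.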

[13] = NCI Yeast Anticancer Drug Screen. Data for the sgs1 strain (AID 173);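 note: 0% = growth of vehicle-only control cultures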; details: S. cerevisiae sgs1 mutant, active compounds read high
Method in brief: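 Relative growth inhibition, referenced to vehicle, was determined in a yeast strain with a defined alteration affecting DNA damage repair or cell cycle control after compound exposure.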

[14] = NCI Yeast Anticancer Drug Screen. Data for the mlh1 rad18 strain (AID 175); details: S. cerevisiae mlh1 rad18 strain growth inhibition, active compounds read high
Method in brief: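 In this whole-cell yeast screen, a strain with altered DNA damage repair is challenged with compound, and its growth is measured against matched vehicle-treated controls.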

[15] = NCI Yeast Anticancer Drug Screen. Data for the rad18 strain (AID 177); details: S. cerevisiae rad18 mutant growth inhibition, active compounds read high
Method in brief: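 Screen uses a yeast strain with a defined lesion in DNA damage repair; compound effect is read as loss of growth compared to untreated vehicle cultures.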

[16] = NCI Yeast Anticancer Drug Screen. Data for the rad50EPP+ strain (AID 151);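 note: 0% = growth of vehicle-treated control cultures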; details: S. cerevisiae rad50 mutant strain, active compounds read high
Method in brief: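 One strain with a rad50 alteration (rad50EPP+) was compound-treated, its growth then compared to that of vehicle controls.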

[17] = at 5.0 µM (retest, dose inferred, filed as 0.5)
[18] = at 50.0 µM (retest, dose inferred, filed as 5.0)

Measured: growth inhibition

O=Cc1cccc2ccc3ccccc3c12
inactive: [1]; at 1.2 µM -6% | [1]; at 3.7 µM 0% | [1]; at 11.0 µM 7% | [1]; at 33.0 µM 62% | [2]; at 1.2 µM -6% | [2]; at 3.7 µM -5% | [2]; at 11.0 µM -8% | [2]; at 33.0 µM 7% | [2]; at 100.0 µM 52% | [3]; at 1.2 µM -2% | [3]; at 3.7 µM -4% | [3]; at 11.0 µM -3% | [3]; at 33.0 µM 32% | [4]; at 1.2 µM -7% | [4]; at 3.7 µM -12% | [4]; [17] -102% | [4]; at 11.0 µM 12% | [5]; at 1.2 µM -1% | [5]; at 3.7 µM -1% | [5]; [17] -45% | [5]; at 11.0 µM 1% | [5]; at 33.0 µM 1% | [5]; [18] 41% | [6]; at 1.2 µM -1% | [6]; at 3.7 µM 1% | [6]; at 11.0 µM 9% | [7]; [17] -56% | [8]; at 1.2 µM -1% | [8]; at 3.7 µM 0% | [8]; at 11.0 µM 9% | [8]; at 33.0 µM 15% | [9]; [17] -52% | [9]; [18] 2% | [10]; at 1.2 µM -7% | [10]; at 3.7 µM -4% | [10]; [17] -54% | [10]; at 11.0 µM -3% | [10]; at 33.0 µM 4% | [11]; at 1.2 µM -2% | [11]; at 3.7 µM -2% | [11]; at 11.0 µM -3% | [11]; at 33.0 µM 26% | [12]; at 1.2 µM 5% | [12]; at 3.7 µM -5% | [12]; at 11.0 µM -2% | [12]; at 33.0 µM 63% | [13]; at 1.2 µM -1% | [13]; at 3.7 µM -2% | [13]; at 11.0 µM 4% | [13]; at 33.0 µM 57% | [14]; [17] -91% | [15]; at 1.2 µM -6% | [15]; at 3.7 µM -2% | [15]; at 11.0 µM 6% | [15]; at 33.0 µM 43%
active: [1]; at 100.0 µM 98% | [3]; at 100.0 µM 98% | [4]; at 33.0 µM 94% | [4]; [18] 89% | [4]; at 50.0 µM 99.3% | [4]; at 100.0 µM 97% | [5]; at 50.0 µM 99.5% | [5]; at 100.0 µM 96% | [6]; at 33.0 µM 71% | [6]; at 100.0 µM 99% | [7]; [18] 73% | [7]; at 50.0 µM 98.2% | [8]; at 100.0 µM 88% | [9]; at 50.0 µM 98.7% | [10]; [18] 81% | [10]; at 50.0 µM 98.7% | [10]; at 100.0 µM 97% | [11]; at 100.0 µM 80% | [12]; at 100.0 µM 98% | [13]; at 100.0 µM 99% | [14]; [18] 82% | [14]; at 50.0 µM 98.8% | [15]; at 100.0 µM 98%

O=C(NNc1ccnc2cc(Cl)ccc12)/C(=C\c1ccccc1Cl)NC(=O)c1ccccc1
inactive: [2]; at 1.2 µM -80% | [2]; at 3.7 µM -1% | [2]; at 11.0 µM 6% | [2]; at 33.0 µM 21% | [2]; at 100.0 µM 28% | [16]; at 1.2 µM 17% | [16]; at 3.7 µM 55% | [3]; at 1.2 µM 2% | [3]; at 3.7 µM 23% | [3]; at 11.0 µM 32% | [3]; at 33.0 µM 61% | [3]; at 100.0 µM 62% | [4]; at 1.2 µM -1% | [4]; at 3.7 µM 4% | [4]; [17] -11% | [4]; at 11.0 µM 14% | [4]; at 33.0 µM 33% | [4]; [18] -18% | [4]; at 100.0 µM 30% | [5]; at 1.2 µM -5% | [5]; at 3.7 µM -1% | [5]; [17] -16% | [5]; at 11.0 µM -1% | [5]; at 33.0 µM 20% | [5]; [18] -30% | [5]; at 50.0 µM 39.6% | [5]; at 100.0 µM 14% | [6]; at 1.2 µM -2% | [6]; at 3.7 µM 1% | [6]; at 11.0 µM 1% | [6]; at 33.0 µM 3% | [6]; at 100.0 µM 0% | [7]; [17] -8% | [7]; [18] -37% | [8]; at 1.2 µM 11% | [8]; at 3.7 µM 32% | [9]; [17] 8% | [9]; [18] 22% | [9]; at 50.0 µM 55.4% | [10]; at 1.2 µM 0% | [10]; at 3.7 µM 14% | [10]; [17] 5% | [10]; at 11.0 µM 50% | [11]; at 1.2 µM 4% | [11]; at 3.7 µM 28% | [11]; at 11.0 µM 45% | [11]; at 33.0 µM 38% | [11]; at 100.0 µM 31% | [12]; at 1.2 µM -1% | [12]; at 3.7 µM 0% | [12]; at 11.0 µM 7% | [12]; at 33.0 µM 26% | [12]; at 100.0 µM 24% | [13]; at 1.2 µM 1% | [13]; at 3.7 µM 6% | [13]; at 11.0 µM 13% | [13]; at 33.0 µM 38% | [13]; at 100.0 µM 38% | [14]; [17] -13% | [14]; [18] 7% | [15]; at 1.2 µM -1% | [15]; at 3.7 µM 10% | [15]; at 11.0 µM 34% | [15]; at 33.0 µM 64% | [15]; at 100.0 µM 67%
active: [16]; at 11.0 µM 91% | [16]; at 33.0 µM 95% | [16]; at 100.0 µM 89% | [4]; at 50.0 µM 86.1% | [7]; at 50.0 µM 73% | [8]; at 11.0 µM 70% | [8]; at 33.0 µM 76% | [8]; at 100.0 µM 83% | [10]; at 33.0 µM 76% | [10]; [18] 80% | [10]; at 50.0 µM 85.8% | [10]; at 100.0 µM 76% | [14]; at 50.0 µM 90.1%

O=C1C=CC(=Nc2ccc3c(c2)Cc2cc(NC(=O)C(F)(F)F)ccc2-3)O1
active: [2]; at 100.0 µM 95% | [16]; at 11.0 µM 81% | [16]; at 33.0 µM 91% | [16]; at 100.0 µM 98% | [3]; at 100.0 µM 96% | [4]; [18] 96% | [4]; at 50.0 µM 82.4% | [4]; at 100.0 µM 97% | [5]; [17] 88% | [5]; [18] 95% | [5]; at 50.0 µM 96%
inactive: [2]; at 1.2 µM 3% | [2]; at 3.7 µM 4% | [2]; at 11.0 µM 11% | [2]; at 33.0 µM 20% | [16]; at 1.2 µM 8% | [16]; at 3.7 µM 40% | [3]; at 1.2 µM 1% | [3]; at 3.7 µM 5% | [3]; at 11.0 µM 12% | [3]; at 33.0 µM 36% | [4]; at 1.2 µM 2% | [4]; at 3.7 µM 7% | [4]; [17] 44% | [4]; at 11.0 µM 20% | [4]; at 33.0 µM 55% | [5]; at 1.2 µM 5% | [5]; at 3.7 µM 14% | [5]; at 11.0 µM 28% | [5]; at 33.0 µM 48%
